JMJD2A Tudor = blocks the human JMJD2A Tudor domain | AID 504339 | Potency, µM (top dose mostly 114 µM), most hits filed as inhibitors | 4.4% of 390,000 active | O75164 | AlphaScreen JMJD2A-Tudor / H3K4me3 peptide binding; further: nearly all actives have a fitted effect of over 50% in size
BAZ2B block = blocks human BAZ2B; Q9UIF8; AlphaScreen BAZ2B-H3K14Ac peptide displacement; Potency, µM (top dose mostly 114 µM), usual class: inhibitors; 4.4% of 360,000 active; AID 504333; further: nearly all actives have a fitted effect of over 60% in size
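In this displacement format the biotinylated H3(5-23) peptide acetylated at Lys14 serves as ligand at 50 nM, with BAZ2B at 50 nM in PBS pH 7.4 containing 0.01% Tween-20. Donor and acceptor beads are 10 ug/mL final.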
TDP1 block = inhibitors of human tyrosyl-DNA phosphodiesterase TDP1; recombinant TDP1, AlphaScreen DNA substrate cleavage; Q9NUW8; Potency, µM (top dose mostly 130 µM), most hits filed as inhibitors; 0.28% of 350,000 active; further: nearly all actives have a fitted effect of over 40% in size
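Compounds were preincubated with Tdp1 (1 nM final) for 15 min at room temperature before substrate (15 nM final) started a 5 min reaction; beads (10 ug/ml final) were then added for 10 min before AlphaScreen detection.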
HP1b binding inh = blocks HP1-beta chromodomain binding to methylated histone tails. AlphaScreen HP1-beta / biotin-H3K9me3 peptide binding. Potency, µM (doses to about 114 µM), hits mostly inhibitors. 0.56% of 390,000 active; further: nearly all actives have a fitted effect of over 70% in size
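Compound inhibition of the preformed complex between 50 nM HP1-beta and 50 nM biotinylated H3K9me3 peptide was read by AlphaScreen. Buffer was PBS pH 7.4 with 0.01% Tween-20. Incubations ran 30 min at room temperature, with 10 ug/mL donor/acceptor beads.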
Six1-Eya2 inh = blocks human Six1 binding to Eya2. Q15475+O00167. AlphaScreen GST-Six1/His-Eya2 binding, biochemical; stronger effect = lower value. activity change, % (concentration not given with the values). 0.56% of 360,000 active; in the data active means activity change below about -65%; inconclusive means mostly about -30% to -63%
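Compounds are tested against tagged Six1 and Eya2 proteins bridged by glutathione donor and nickel acceptor beads; after a one-hour incubation at 37 °C without light, AlphaScreen emission is recorded.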
CtBP-E1A inh = CtBP/E1A binding inhibition. AlphaScreen GST-E1A/His-CtBP binding, 1536-well; stronger effect = lower value. AID 651724. activity change, % (no concentration beside the values). 0.49% of 340,000 active; in the data active means activity change below about -65%; inconclusive means mostly about -30% to -63%
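AlphaScreen with 125 nM GST-E1A and 125 nM His-CtBP (5X stocks) in Tris pH 8.0, 300 mM NaCl, BSA, Tween 20, TCEP. Compounds preincubated 2 h at 37 deg C, then glutathione donor/nickel acceptor beads added for 1 h at 37 deg C in dark.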
Numbers stand for hits; i = inactive; ? = inconclusive; nt = no result shown; ! = not active in a repeat; [ ] = another dose, or the depositor's remark. In the library only some 5.3% were active in any assay of this set; here they are far more common. Unless noted, the call rests on the fitted dose curve; in most records, active means well fitted inhibition curve with a large enough effect; inconclusive means small, poorly fitted or top-dose-only effect; inactive means no such curve, though single readings can be large or run the other way.

SMILES	JMJD2A Tudor	BAZ2B block	TDP1 block	HP1b binding inh	Six1-Eya2 inh	CtBP-E1A inh
Cc1cc(C(N)=O)c2ccccc2n1	i	nt	i	i	i	i
CCN(CC)CCOc1ccccc1OC	1.3µM	i	i	?	i	i
CCc1nn(CC(=O)NCCOC)c(=O)c2cc3cc(F)ccc3n12	i	i	i	i	nt	nt
COC(=O)COc1ccccc1C(N)=O	i	i	i	i	i	i
COc1ccc(OC)c(CCNC(=O)Cn2sc3nc(C)cc(C)c3c2=O)c1	nt	50µM	i	nt	nt	nt
COc1cccc(CNS(=O)(=O)c2ccccc2Br)c1OC	79µM	nt	nt	i	i	i
CCCNC(=S)N1CCN(C)CC1	8.9µM	40µM	nt	?	i	i
COC(=O)c1ccc(C(NC(=O)OCc2ccccc2)/C(=C/[C@@H](C)C(=O)N[C@@H](CO)Cc2ccccc2)c2cccnc2)cc1 (stereo partly specified)	nt	nt	i	nt	nt	nt
Cc1ccc(C)c(-n2c(-c3csc(C)c3C)n[nH]c2=S)c1	25µM	i	i	i	i	i
Cc1cc(C(=O)CSc2cccc[n+]2[O-])c(C)n1-c1ccc(Br)cc1	nt	50.1µM	i	nt	nt	nt
C/C(=N\NC(=O)c1ccccc1OCc1ccc(F)cc1)c1ccccn1	i	i	i	i	?	nt
CC(=O)/C(N=Nc1ccc(C(=O)O)cc1[N+](=O)[O-])=C(\C)O	i	56.2µM	nt	i	i	nt
COc1ccc(N2CCN(C(=O)c3oc4ccccc4c3NC(=O)Cc3ccc(OC)c(OC)c3)CC2)cc1	?	?	i	i	?	i
CCN1C(=O)/C(=C2/C=Cc3ccccc3N2CC)SC1=S	11µM	7.9µM	i	?	-84	nt
CCCCNC(=O)c1ccc2nc(-c3ccco3)c(-c3ccco3)nc2c1	25µM	50µM	i	?	i	i
Cc1ccc(C)c(N2CCN(C(c3ccncc3)c3nnnn3Cc3ccccc3)CC2)c1 (stereo unspecified)	79µM	?	i	i	i	i
O=c1c2c(-c3ccccc3)csc2nc2c3ccccc3c(NCCN3CCOCC3)nn12	i	i	i	i	-82	-88
CCc1nnc(NC(=O)C2CC(=O)N(C3CCCCC3)C2)s1 (stereo unspecified)	i	i	22.4µM	i	i	i
COc1ccc(Nc2nc3c(S(=O)(=O)c4ccccc4)nnn3c3ccsc23)cc1OC	i	i	i	i	nt	nt
Cc1cc(/C=N/O)c(C)n1-c1ccccc1	?	i	i	i	i	i
Cc1nc2ccc(NC(=O)c3cccc(C(F)(F)F)c3)cc2o1	i	i	i	i	i	i
O=C(NCCCn1ccnc1)c1ccncc1	i	56µM	i	i	i	i
OCCN1CCN(Cc2ccc3ccccc3c2)CC1	20µM	50.1µM	nt	?	i	i
COc1ccc(NC(=O)COCc2cc(-c3ccco3)on2)cc1Cl	i	i	i	i	nt	nt
Cc1ccc(-c2nc(C)c(CCNS(=O)(=O)c3ccc(F)c(C(F)(F)F)c3)s2)cc1	i	i	i	i	nt	nt
SMILES	JMJD2A Tudor	BAZ2B block	TDP1 block	HP1b binding inh	Six1-Eya2 inh	CtBP-E1A inh
Cc1ccc(NC(=O)Cn2c(=O)c(CNc3ccccc3)cc3cc4c(cc32)OCCO4)cc1	i	i	i	i	nt	nt
Cc1ccc(-c2nc3ccccn3c2Nc2ccccc2C)o1	?	nt	i	?	nt	nt
CCOC(=O)Cn1c(=O)n(CC2CCCO2)c2nc(-c3cc(OC)ccc3OC)nc(C(N)=O)c21 (stereo unspecified)	i	i	i	i	nt	nt
C#CCOCCOCCOCCNc1nc(N2CCN(C(=O)[C@H]([C@@H](C)CC)n3cc(CCCN=C(N)N)nn3)CC2)nc(N2CCN(C(=O)[C@H](CCCCN)n3cc(CCC(=O)O)nn3)CC2)n1	i	i	i	i	i	nt
CCCCn1nnnc1C(c1ccccc1)N1CCN(c2cc(C)ccc2C)CC1 (stereo unspecified)	nt	nt	nt	nt	i	i
O=C(Nc1ccc(S(=O)(=O)Nc2ncccn2)cc1)c1ccc2ncsc2c1	35.5µM	39.8µM	i	i	i	i
CC(=O)Oc1ccc2nonc2c1OC(C)=O	?	nt	i	20µM	nt	nt
Cc1ccc(S(=O)(=O)N2CCCCC2)cc1C(=O)Nc1ccc(S(=O)(=O)Nc2ncccn2)cc1	i	?	31.6µM	i	i	nt
S=c1[nH]nc(-c2cc(-c3ccco3)[nH]n2)n1-c1ccccc1Cl	89µM	50µM	3.5µM	i	i	i
C[n+]1c(-c2ccccc2)cc2c(=Cc3ccc([N+](=O)[O-])cc3)c3ccccc3n21	44.7µM	nt	nt	?	?	i
CCCCC(c1nnnn1CCOC)N1CCN(C(=O)c2ccco2)CC1 (stereo unspecified)	i[11.4 µM]	50.1µM	i	i	i	i
O=[N+]([O-])c1cccc(CN2CCC(Cc3ccccc3)CC2)c1	1.6µM	50µM	nt	?	i	i
Cn1c(=O)[nH]c(=O)c2[nH]c(CN3CCN(C(=O)c4ccco4)CC3)nc21	3.2µM	i	i	i	i	i
C=CCOc1c(CNc2ccc(S(N)(=O)=O)cc2)cccc1OC	i[11.4 µM]	i	i	i	i	i
O=C(CSc1nc(-c2ccccc2)nc2ccc(F)cc12)Nc1ccc(C(=O)O)cc1	35.5µM	50.1µM	nt	i	i	i
CCCN(c1c(C)n(C)n(-c2ccccc2)c1=O)S(=O)(=O)c1ccc(C)cc1	i	i	i	i	nt	nt
O=C1C(=Cc2ccco2)CCCC1=Cc1ccco1	56.2µM	nt	nt	?	i	i
Cc1ccc(C)c(NC(=O)CSc2nnc(-c3ccco3)o2)c1	i	i	i	i	i	i
Cc1cc2nc(-c3ccc(=O)[nH]c3)n(C)c2cc1C	i	i	nt	i	i	i
CCCN(CCC)CC(O)Cn1cc(/C=C/C(=O)c2ccc(Br)cc2)c2ccccc21 (stereo unspecified)	?	i	i	i	nt	nt
Nc1cc2c(cc1C(=O)c1ccccc1)OCCO2	?	40µM	i	i	i	i
Fc1ccc(-[n+]2nc(Nc3ccccc3)sc2-c2c(Cl)cccc2Cl)cc1	35µM	40µM	nt	?	?	?
O=C(CCS(=O)(=O)c1nc(-c2cccs2)cc(C(F)(F)F)n1)Nc1ccc(OC(F)(F)F)cc1	i	i	i	i	nt	nt
Cc1nn(-c2ccccc2)c(C)c1/C=N/Nc1nc2ccccc2[nH]1	56µM	?	i	?	i	i
O=C(O)c1cc(-c2cccs2)nn1-c1cccc(Cl)c1	i	i	i	i	i	i
Cc1ccc2c(c1)C(=O)C(=O)N2CCCOc1ccccc1C	39.8µM	i	i	?	i	i
COc1cccc(=O)c2c(C)n(-c3cc(C)cc(C)c3)c(C)c12	?	?	i	i	i	i
O=c1ccc(-c2n[nH]c(=S)n2-c2ccc(F)c(Cl)c2)n[nH]1	35.5µM	?	i	i	i	i
OC(Cn1cnnc1)c1ccccc1 (stereo unspecified)	6.3µM	25µM	nt	22µM	i	i
